High-throughput results as filed in PubChem.
KB-V1 cytotox – KB-V1 MDR subline cytotoxicity. Potency, µM (titrated, usually from 46.1 µM), actives largely listed as cytotoxic. 3.4% of 400,000 active. KB-V1 MDR cells viability, CellTiter-Glo, 72 h; also: nearly all actives have a fitted effect of over 60% in size
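Compound-treated KB-V1 multidrug-resistant cells, 72 h, 37 degrees C; viability by CellTiter-Glo. Fitted qHTS curves give the values.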
HT1080 IDH1KD tx – kills HT-1080 cells with IDH1 knockdown. HT-1080 IDH1 knockdown viability, ATP luminescence, 48 h. Potency, µM (highest dose often 46.1 µM), hits mostly cytotoxic. 2% of 360,000 active. AID 686971
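CellTiter-Glo luminescence after 48 h compound exposure at 37 degrees C of IDH1-knockdown HT-1080 cells in 5% FBS RPMI. %Activity scaled between DMSO wells and cell-free media wells, with curves fitted and assigned curve classes.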
SW480 rereplic – inducers of DNA re-replication in SW480 colon cancer cells | SW480 DNA re-replication, Hoechst DNA content imaging, 48 h | Potency, µM (highest dose often 46.1 µM), most hits filed as activators | 1.8% of 340,000 active | AID 624297; also: nearly all actives have a fitted effect of over 55% in size
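Per well, 250 cells were exposed to pinned compound for 48 hr. Nuclear DNA was visualised with Hoechst (40 min, 37 C) and total object intensity recorded by fluorescence scanning.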
HT1080NT lethal – kills 2HG-producing HT-1080-NT fibrosarcoma cells | HT-1080-NT fibrosarcoma viability, CellTiter-Glo ATP luminescence, 48 h | 1.6% of 360,000 active | Potency, µM (doses to about 46.1 µM), usual class: cytotoxic;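 also: NT is the 2HG producing partner of a matched IDH1 knockdown line; nearly all actives have a fitted effect of over 55% in size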
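Read-out is CellTiter-Glo luminescence after 10 minutes at room temperature, following 48 hours' compound treatment of HT-1080-NT cells (750 cells/well, RPMI, 5% FBS, 37 degrees C).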
KB-3-1 cytotox – KB-3-1 parental cell cytotoxicity; KB-3-1 viability, CellTiter-Glo ATP luminescence, 72 h; Potency, µM (series often up to 46.1 µM), actives largely listed as cytotoxic; 1.4% of 400,000 active; AID 1347075; also: nearly all actives have a fitted effect of over 60% in size
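Multi-concentration cytotoxicity screen in KB-3-1 cells grown in DMEM lacking phenol red with 10% FBS. After 72 h at 37 °C with compound, ATP-dependent luminescence was recorded.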
MCF10A rerep – DNA re-replication induction in MCF 10a cells | AID 624296 | 2.9% of 350,000 active | MCF 10A DNA re-replication, Hoechst nuclear intensity, 48 h | Potency, µM (top dose mostly 46.1 µM), most hits filed as activators; also: nearly all actives have a fitted effect of over 50% in size
Numbers stand for hits; . = inactive; ? = inconclusive; / = no result shown; [ ] = remark or other dose. In the library only some 7.9% were active in any assay of this set; here they are far more common. Calls follow the shape of the dose curve; as a rule, active = well fitted curve in the direction sought with a large enough effect; inconclusive = small, poorly fitted or top-dose-only effect, or another doubt; inactive = no such curve, though single readings can be large; an effect the other way counts as inactive or inconclusive.

SMILES | KB-V1 cytotox | HT1080 IDH1KD tx | SW480 rereplic | HT1080NT lethal | KB-3-1 cytotox | MCF10A rerep
COc1ccc(C2CC23N=C(c2ccccc2)OC3=O)cc1 (stereo unspecified) | . | . | . | . | . | 16.4µM
O=C(O)C1CCC(=O)N1Cc1ccc(F)cc1 (stereo unspecified) | . | . | . | . | . | 16µM
Cc1cccc(CS(=O)(=O)c2ncc(CO)n2C)c1 | . | . | . | . | . | .
C(=Nn1cnnc1)c1ccc2c(c1)CCC2 | ? | . | / | . | 16µM | /
O=C(c1ccc(Oc2ccc(C(F)(F)F)cc2[N+](=O)[O-])cc1)N1CCOCC1 | 23µM | . | . | . | ? | .
Cc1cc(C(=O)COC(=O)c2ccccc2O)c(C)n1CC1CCCO1 (stereo unspecified) | ? | ? | . | .[9.24 µM] | . | .
CC1CCc2sc(C(=O)OCC(=O)NCc3ccc(F)cc3)cc2C1 (stereo unspecified) | ? | 21µM | ? | ? | ? | .
COc1ccc(-c2cc(-c3ccc(O)cc3)nc(N)c2C#N)cc1OC | ? | ? | . | . | ? | ?
CN1CCc2nc(NC(=O)COc3ccc4ccccc4c3)sc2C1 | ? | . | ? | . | ? | 13µM
N#Cc1nc(-c2cccc3ccccc23)oc1NCCN1CCOCC1 | . | . | ? | . | . | 16µM
CCCn1c(/C=C/c2ccccc2)nc2ccccc21 | . | 10µM | ? | 10µM | . | 23µM
COc1ccc2[nH]c3c(c2c1)CCNC3C1CC=C(C)CC1 (stereo unspecified) | ? | ? | ? | ? | 21µM | 0.58µM
Cc1ccc(-n2cc(CN3CCC(CO)(Cc4cccc(C(F)(F)F)c4)CC3)cn2)cc1 | ? | 18µM | . | 23µM | ? | .
COc1ccc(CC(=O)Cc2ccc(OC)c(OC)c2)cc1OC | . | . | / | . | . | /
CCCc1cc(=O)oc2cc(C)cc(OCC(=O)N[C@@H](CSCc3ccccc3)C(=O)O)c12 | . | . | . | . | . | .
O=C(/C=C/c1ccccc1)CCN1CCCCC1 | 26µM | ? | 2.9µM | ? | ? | 6.5µM
COCCCn1c(SCc2nnc(-c3ccc(OC)c(OC)c3)o2)nnc1-c1ccncc1 | . | . | . | . | . | .
O=C(O)CN1C(=O)/C(=C/C=C/c2ccccc2)SC1=S | . | . | . | . | . | .
CCOC(=O)c1cccc(NC(=O)c2cc(C)nc3c2c(C)nn3-c2ccc(C)cc2)c1 | . | / | / | / | . | /
COc1ccc(-c2cc(=O)c3cc(O)ccc3o2)cc1 | ? | . | . | . | . | .
CN(C)c1ccc(/C=C/c2ccnc3ccccc23)cc1N | . | / | / | / | . | /
CCN(CC)CCn1c(=N)n(CC(O)COc2ccccc2)c2ccccc21 (stereo unspecified) | . | ? | 21µM | 16µM | . | .
O=C(Cc1ncc(C(F)(F)F)cc1Cl)NNc1cccc(F)n1 | . | . | . | . | . | .
O=C(O)Cc1ccc(NC(=O)c2ccc3c(c2)C(=O)N(Cc2ccco2)C3=O)cc1 | . | . | . | . | . | .
COc1ccc(-c2nn(-c3ccccc3)cc2/C=C(\C#N)S(=O)(=O)c2ccccc2)cc1OC | . | . | . | . | . | .
SMILES | KB-V1 cytotox | HT1080 IDH1KD tx | SW480 rereplic | HT1080NT lethal | KB-3-1 cytotox | MCF10A rerep
Brc1ccc2[nH]c3c(c2c1)CCC3 | . | . | . | . | ? | .
CCCCCCCCCN(CCCCCCCCC)c1ccc(/C=C/c2ccnc3ccccc23)cc1 | . | / | / | / | . | /
CCCCn1nnc(NC(=O)c2ccc(-c3ccccc3[N+](=O)[O-])o2)n1 | . | . | . | . | . | .
O=C(CSc1nnc(-c2ccncc2)n1Cc1ccccc1)NC1CCCc2ccccc21 (stereo unspecified) | 10µM | . | . | . | . | ?
CCCCCc1cc(=O)oc2c(C(CCN3CCCCC3)c3ccc4c(c3)OCO4)c(OC)cc(OC)c12 (stereo unspecified) | . | ? | ? | ? | . | .
CCc1nnc(NC(=O)CSc2nnc(-c3ccccc3O)n2-c2ccc(C)cc2C)s1 | 18µM | ? | 18µM | 4.6µM | ? | 9.2µM
